The list is not random: actives were taken first. Their share in the collection is about 6.2%.
ATXN2 expr inh: inhibitors of ATXN2 expression; HEK-293 ATXN2-luciferase reporter, luminescence, 24 h; Potency, µM (doses to about 57 µM), usual class: inhibitors; 360,000 compounds, 0.72% hits; further: nearly all actives have a fitted effect of over 55% in size
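qHTS (up to 57 uM final) was run with 24 h compound exposure of reporter cells at 37 °C. Each well was multiplexed: SteadyGlo luminescence measured ATXN2-luciferase expression after a fluorogenic Gly-Phe-AFC viability readout (25 uM final).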
KB-V1 MDR tox: kills drug-selected multidrug resistant KB-V1 cells; KB-V1 MDR cells viability, CellTiter-Glo, 72 h; Potency, µM (series often up to 46.1 µM), hits mostly cytotoxic; 400,000 compounds, 3.4% hits; AID 1347076; further: nearly all actives have a fitted effect of over 60% in size
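qHTS viability screen in drug-selected KB-V1 MDR cells: 72 h compound treatment at 37 degrees C, ATP luminescence end point.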
HT1080 IDH1KD tx: kills HT-1080 cells with IDH1 knockdown; 360,000 compounds, 2% hits; AID 686971; Potency, µM (doses to about 46.1 µM), usual class: cytotoxic; HT-1080 IDH1 knockdown viability, ATP luminescence, 48 h
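Knockdown cells (IDH1KD HT-1080) received compounds 2 h after plating at 750 cells/well and were kept 48 h at 37 °C in 5% FBS RPMI. A CellTiter-Glo luminescence read gave % activity for curve fitting.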
KB-3-1 tox: kills parental KB-3-1 adenocarcinoma cells; 400,000 compounds, 1.4% hits; KB-3-1 viability, CellTiter-Glo ATP luminescence, 72 h; Potency, µM (doses to about 46.1 µM), usual class: cytotoxic; further: nearly all actives have a fitted effect of over 60% in size
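Parental KB-3-1 viability, qHTS format: 72 h compound exposure, 37 °C; CellTiter-Glo; media-only wells and DMSO plates as controls; concentration-effect fits on corrected data.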
HT1080-NT tox: kills 2HG-producing HT-1080-NT fibrosarcoma cells; HT-1080-NT fibrosarcoma viability, CellTiter-Glo ATP luminescence, 48 h; Potency, µM (doses to about 46.1 µM), usual class: cytotoxic; 360,000 compounds, 1.6% hits;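 further: NT is the 2HG producing partner of a matched IDH1 knockdown line; nearly all actives have a fitted effect of over 55% in size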
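750 cells/well, RPMI + 5% FBS; 2 h settle, compound pin-transfer, 48 h at 37 degrees C. CellTiter-Glo 10 min RT, luminescence. Normalized to DMSO and media-only wells.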
S2 tox: viability counter-screen for ATXN expression inhibitors; S2 cells (HEK-293 line with an ATXN2-luciferase reporter) viability, CellTiter-Fluor protease fluorescence, 24 h; 400,000 compounds, 0.49% hits; Potency, µM (titrated, usually from 56.7 µM), actives largely listed as cytotoxic; AID 651635; further: nearly all actives have a fitted effect of over 40% in size
A number is an active result; 0 = inactive; ? = inconclusive; - = no result given; ! = not active in a repeat; [ ] = dose if it differs, or a comment. The call rests on the fitted dose curve; in most records, active means well fitted curve in the direction sought with a large enough effect; inconclusive means small, poorly fitted or top-dose-only effect, or another doubt; inactive means no such curve, though single readings can be large; an effect the other way counts as inactive or inconclusive.

SMILES | ATXN2 expr inh | KB-V1 MDR tox | HT1080 IDH1KD tx | KB-3-1 tox | HT1080-NT tox | S2 tox
CCN(CC)S(=O)(=O)c1ccc(Cl)c(C(=O)NC)c1 | 0 | 0 | 0 | 0 | 0 | 0
Cc1cnc(C(=O)Nc2cccc3cccnc23)cn1 | ? | ? | ? | 5.2µM | ? | ?
Cc1cccc(Cc2c(C)nc3c(C(=O)N4CCN(Cc5ccc6c(c5)OCO6)CC4)cnn3c2C)c1 | 0 | 0 | 0 | 0 | ? | 0
CCCCC(CC)CNC(=O)C1CCC(CNS(=O)(=O)c2cccc3nsnc23)CC1 (stereo unspecified) | 0 | ? | - | ? | - | 0
O=C(NC1=NCCS1)c1cc(-c2cccc(Br)c2)nc2ccccc12 | 0 | 15µM | 0 | ? | 0 | 0
Cc1ccc(C(=O)c2cn(CC(=O)NC3CCCCC3)c3nc(C)ccc3c2=O)cc1 | 0 | 0 | - | 0 | - | 0
CCCn1c2c(c(O)c(C(=O)Nc3ccccc3)c1=O)CCCC2 | 0 | 14.6µM | 0 | 0 | 0 | 0
COc1ccccc1N(C)S(=O)(=O)c1ccc(C(=O)Nc2nccs2)cc1 | 0 | 0 | 0 | 0 | 0 | 0
CCn1c(=O)c2sccc2n2c(CCC(=O)Nc3cc(C)cc(C)c3)nnc12 | 0 | ? | - | 0 | - | 0
O=C1C2C3C=CC(C4CC34)C2C(=O)N1CCc1ccccc1 (stereo unspecified) | 0 | 18µM | 0 | 0 | 0 | 0
Cc1cccc(C)c1N(CC(=O)Nc1cc(Cl)ccc1Oc1ccccc1)S(C)(=O)=O | 0 | 0 | 0 | 0 | 0 | 0
CN(NC(=O)c1cccc(Cl)c1)c1nc(-c2ccccc2)nnc1C(F)(F)F | 0 | ? | 0 | 23µM | 0 | 0
Cc1ccc(NS(=O)(=O)c2ccc3[nH]c4c(c3c2)CCCCCC4)cc1 | ? | 0 | - | ? | - | ?
Cc1ccc(Cl)c(NC(=O)Nc2csc3c2CCCC3)c1 | - | ? | - | 0 | - | -
O=C(CCl)Nc1cccc(Oc2ccccc2)c1 | 9.47µM | ? | ? | ? | ? | -
O=C(c1cc(COc2ccc(F)cc2Cl)on1)N1CCC(c2ccncc2)CC1 | 0 | 4.11µM | ? | 0 | 0 | 0
O=C(CSc1nnnn1-c1ccc(Cl)cc1)Nc1cccnc1Cl | 0 | 16µM | 0 | 0 | 0 | ?
Cc1[nH]c2ccccc2c1CCNCc1ccc(C=CC(=O)NO)cc1 | 0 | - | - | - | - | -
CCc1nnc2c3ccccc3nc(Nc3cc(C)cc(C)c3)n12 | 0 | 0 | - | 0 | - | 0
COc1ccc(CC(N)c2csc(NC(=O)c3ccccc3)n2)cc1 (stereo unspecified) | 0 | 0 | 0 | 0 | 0 | ?
Cc1cccn2c(=O)c(C(=O)NC3CCCCC3C)c(O)nc12 (stereo unspecified) | 0 | 16µM | ? | ? | 0 | 0
COc1ccc(/C=N/NC(=O)c2csc(-n3nc(C)cc3C(F)(F)F)n2)cc1 | ? | 0 | 0 | 7.3µM | 0 | ?
CCN1C(=NCc2cccc(Cl)c2)N[C@@H](c2cccc(C(F)(F)F)c2)C(C(=O)OC)=C1C | - | 0 | - | 0 | - | -
COc1ccc(CN(C(C)=O)c2cccc(C)c2C)cc1 | 0 | ? | ? | ? | 16µM | ?
COc1ccc(-c2nc(CN3CCN(C(=O)c4ccco4)CC3)c(C)o2)c(F)c1 | 0 | - | 0 | - | 0 | ?
SMILES | ATXN2 expr inh | KB-V1 MDR tox | HT1080 IDH1KD tx | KB-3-1 tox | HT1080-NT tox | S2 tox
Cc1ccccc1CNC(=O)c1ccc(Cn2c(SCc3ccccc3)nc3cccnc32)cc1 | 0 | 0 | - | 0 | - | ?
CCn1c(=O)c2sccc2n2c(CCCC(=O)N3CCN(c4cccc(Cl)c4)CC3)nnc12 | 0 | 0 | - | 0 | - | 0
COc1ccc(-c2nnn(CC(=O)N(C3CCCCC3)C(C)C(=O)NC3CCCC3)n2)cc1OC (stereo unspecified) | 0 | 2.6µM | 0 | 0 | 0 | ?
CC1CC(C(F)F)n2nc(C(=O)Nc3sc4c(c3C#N)CCC(C(C)(C)C)C4)nc2N1 (stereo unspecified) | ? | ? | 0 | 16.4µM | 0 | ?
O=C(Nc1sc2c(c1C(=O)O)CCC2)c1cccc(Cl)c1 | 0 | 0 | 0 | ? | ? | 0
COc1ccc(-c2nc3c(c(SCC(=O)N4CCCCC4)n2)Cc2cc(Cl)ccc2O3)cc1 | 0 | 0 | - | 0 | - | 0
Nc1nonc1-n1nnc(C(=O)N/N=C/c2ccc(OCc3ccc(F)cc3)cc2)c1COc1ccccc1 | 0 | 0 | ? | 0 | 18µM | 0
Cc1ccccc1-n1c(C)n[nH]c1=S | 0 | 0 | ? | 0 | 13µM | 0
CC(C)c1ccc2c(c1)CC[C@H]1[C@](C)(CN)CCC[C@]21C | ? | ? | 21µM! | ? | 18µM | 0
O=C(N/N=C/c1cccc(OC(=O)c2cccc(Br)c2)c1)c1cccnc1 | 0 | 0 | 0 | ? | 0 | 0
CN1CCN(c2ccc([N+](=O)[O-])cc2C(=O)c2ccc(Br)cc2)CC1 | 0 | 4.1µM | 15µM | 2.9µM | 13µM | ?
O=C(N/N=C/c1ccc([N+](=O)[O-])o1)c1ccncc1 | ? | 0 | 18µM | 0 | ? | 0
O=C(Nc1ccc(S(=O)(=O)N2CCc3ccccc32)cc1)c1ccc2c(c1)OCO2 | 0 | 5.2µM | ? | 0 | ? | 0
CCN1C(=O)c2cccc3c(S(=O)(=O)Nc4ccccc4)ccc1c23 | 0 | 12µM | 0 | ? | 0 | 0
CN(CCO)C(=O)c1cn(C2CCN(Cc3ccc(C(F)(F)F)cc3)CC2)nn1 | - | - | - | - | - | 0
CCN1CCN(c2cc(C)c3cc(NC(=S)NCCN(C)C)ccc3n2)CC1 | 0 | 0 | ? | 0 | 0 | 0
COc1ccc([C@@]23Oc4cc(OC)cc(OC)c4[C@]2(O)[C@H](O)[C@H](C(=O)N(C)C)[C@H]3c2ccccc2)cc1 | 0 | ? | 0.16µM | ? | ? | ?
Cc1cccc(NC(=O)C(C)Sc2nnc(-c3cccnc3)o2)c1 (stereo unspecified) | 0 | 0 | 0 | 0 | 0 | 0
CCOc1ccccc1C1N=C(N)Nc2nc3ccccc3n21 (stereo unspecified) | 0 | 0 | - | 0 | - | 0
COc1cccc(NC(=S)N(CCc2c(C)[nH]c3ccc(C)cc23)Cc2cccs2)c1 | ? | ? | 0 | 16µM | 0 | ?
COc1cccc(N2CCN(C(=O)c3ccc(CS(=O)c4ccccc4Cl)o3)CC2)c1 (stereo unspecified) | 0 | 0 | 0.0082µM | 0.0082µM | ? | 0
C=C1c2cc(OC)ccc2NC(=O)N1CC | 0 | 7.3µM | 0 | 0 | 0 | 0
CS(=O)(=O)N1Cc2cc(C(=O)NCC3CCCCC3)nc(-c3cccc(-c4cccnc4)c3)c2[C@H]1CCO | 0 | ? | 0 | 0 | 0 | 0
O=C(Nc1ccc(CN2CCOCC2)cc1)c1cc2ccccn2n1 | 22µM | 0 | 0 | 0 | 0 | 0
Cc1ccc(C2NC(=O)c3ccccc3N2)s1 (stereo unspecified) | 0 | 7.3µM | 15µM | 4.6µM | ? | 0
CC1CCN(C(=O)C(NS(=O)(=O)c2cccc3nsnc23)C(C)C)CC1 (stereo unspecified) | 0 | 0 | 0 | 0 | 0 | 0
Cc1ccc(Cl)cc1N1CCN(C(=O)COc2cc(=O)n(C)c3ccccc23)CC1 | 0 | 0 | - | 0 | - | ?

High-throughput results (PubChem)
